# Where a name gives a salt, the structure may show the parent alone.
# Assays:
# Test in all cases: Euclidean distance of Cell Painting phenotypic profile (signed KS, 77 features) to DMSO centroid (dimensionless distance); 5 or 10 uM (library dependent); higher = stronger phenotypic change vs DMSO (phenoactivity)
# Conditions in all cases: 48 h
# 786-O = test system: 786-O
# Procedure, shortened: (§1)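 Phenoactivity is defined as the Euclidean distance from a compound profile to the median vehicle profile. Each profile comprised 77 Harmony features, scored as signed Kolmogorov-Smirnov statistics versus same-plate vehicle wells, then plate-position corrected, correlation-weighted and replicate-averaged at the top dose. Five cancer lines and one healthy fibroblast line were exposed to library compounds for 48 h at 10 or 5 uM (0.1% DMSO final).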
# A549 = test system: A549
# Procedure, shortened: as §1
# DU145 = test system: DU145
# Procedure, shortened: as §1
# FB = test system: FB
# Procedure, shortened: as §1
# HEPG2 = test system: HEPG2
# Procedure, shortened: as §1
# OVCAR4 = test system: OVCAR4
# Procedure, shortened: as §1
Compound,Euclidean distance (786-O),Euclidean distance (A549),Euclidean distance (DU145),Euclidean distance (FB),Euclidean distance (HEPG2),Euclidean distance (OVCAR4)
CCC[C@@H]1C[C@@H](C(=O)N[C@@H]([C@H]2O[C@H](SC)[C@H](OP(=O)(O)O)[C@@H](O)[C@H]2O)[C@H](C)Cl)N(C)C1 [Clindamycin Phosphate],1.64,0.653,0.924,0.907,0.808,1.38
CC(C)[C@H](C(=O)Nc1ccc(C(=O)NO)cc1)c1ccccc1,3.25,4.55,3.1,4.34,4.16,3.22
CCOC(=O)OC(C)OC1=C(C(=O)Nc2ccccn2)N(C)S(=O)(=O)c2ccccc21 (stereo not drawn) [Ampiroxicam],1.26,1.35,0.928,0.606,0.41,1.47
O=C1CCc2cc(OCCCCc3nnnn3C3CCCCC3)ccc2N1 [Cilostazol],1.11,0.94,1.56,1.21,0.849,1.26
O=C1[C@@H]2[C@H]3CC[C@H](C3)[C@@H]2C(=O)N1C[C@@H]1CCCC[C@H]1CN1CCN(c2nsc3ccccc23)CC1 [lurasidone],1.37,1.25,1.92,1.35,0.479,1.27
C[C@@H](NC(=O)c1ncnc(N)c1Cl)c1ncc(C(=O)Nc2cc(C(F)(F)F)c(Cl)cn2)s1,1.57,2.12,1.59,1.41,0.931,1.52
Cc1nccn1CCC(C(N)=O)(c1ccccc1)c1ccccc1 [Imidafenacin],0.703,1.19,1.34,1.02,0.727,1.42
CC[N+](CC)(CC)CCOc1cccc(OCC[N+](CC)(CC)CC)c1OCC[N+](CC)(CC)CC [Gallamine Triethiodide],0.82,0.878,1.08,1.22,1.06,1.04
Cc1oc(=O)oc1CN1CCN(c2cc3c(cc2F)c(=O)c(C(=O)O)c2n3C(C)S2)CC1 (stereo not drawn) [Prulifloxacin (NM441. AF 3013)],1.38,0.71,0.968,0.785,1.9,0.841
N#Cc1ccc(Oc2ccc3c(c2)COB3O)cc1 [Crisaborole (AN2728)],1.25,1,0.832,0.837,2.52,1.91
C[C@]12CC[C@H](O)CC1=CC[C@@H]1[C@@H]2CC[C@]2(C)C(n3cnc4ccccc43)=CC[C@@H]12 [Galeterone],0.604,1.11,0.901,1.35,2.1,1.04
NCCS [Cysteamine HCl],0.86,0.424,0.624,1.02,0.897,1.07
Cc1cc(/C=C/C#N)cc(C)c1Nc1ccnc(Nc2ccc(C#N)cc2)n1 [Rilpivirine],1.85,2.11,1.55,1.69,0.573,0.925
Cc1cnc(-c2cnc(NCCNc3ccc(C#N)cn3)nc2-c2ccc(Cl)cc2Cl)[nH]1,1.86,2.18,1.61,1.12,1.15,1.13
COC(=O)[C@H]1[C@H]2C[C@@H]3c4[nH]c5cc(OC)ccc5c4CCN3C[C@H]2C[C@@H](OC(=O)c2cc(OC)c(OC)c(OC)c2)[C@@H]1OC [Reserpine],1.54,1.58,1.94,1.51,0.642,1.29
COc1ccc(-c2coc3cc(O)cc(O)c3c2=O)cc1 [Biochanin A],0.496,0.937,0.839,0.805,1.1,0.958
CCCCc1oc2ccc(NS(C)(=O)=O)cc2c1C(=O)c1ccc(OCCCN(CCCC)CCCC)cc1 [Dronedarone],4.33,4.18,3.45,3.39,4.6,3.76
c1cc(CN2CCCNCCNCCCNCC2)ccc1CN1CCCNCCNCCCNCC1 [Plerixafor 8HCl (AMD3100 8HCl)],1.37,1.38,0.691,1.5,0.69,1.7
CN(C)Cc1ccc(-c2nc3cccc4c3n2CCNC4=O)cc1,1.75,1.77,1.51,1.3,1.62,1.41
COCC(=O)NC/C=C/c1ccc2ncnc(Nc3ccc(Oc4ccc(C)nc4)c(C)c3)c2c1,0.785,1.34,1.13,0.952,0.896,0.777
CC(COc1ccccc1)N(CCCl)Cc1ccccc1 (stereo not drawn) [Phenoxybenzamine HCl],1.48,0.892,1.06,0.978,0.778,1.55
O=C1NC(=O)/C(=C/c2ccc(-c3ccc(F)cc3O)o2)S1,1.18,0.855,1.25,1.02,0.814,0.97
CO[C@H]1C[C@@H]2CC[C@@H](C)[C@@](O)(O2)C(=O)C(=O)N2CCCC[C@H]2C(=O)O[C@H]([C@H](C)C[C@@H]2CC[C@@H](OP(C)(C)=O)[C@H](OC)C2)CC(=O)[C@H](C)/C=C(\C)[C@@H](O)[C@@H](OC)C(=O)[C@H](C)C[C@H](C)/C=C/C=C/C=C/1C [Ridaforolimus (Deforolimus. MK-8669)],2.74,1.98,1.3,2.88,1.37,2.04
